According to PubChem BioAssay (Tox21):
Results filed as inconclusive are left out. The source made the active and inactive calls. Unless noted, calls follow the shape of the dose curve; as a rule, active = well fitted curve in the direction sought with a large enough effect in the repeat runs; inconclusive = weak or mixed curves; inactive = flat fitted curve, though single readings scatter. Positions of bridges follow the written chain, without caps; N, C: chain ends. Non-standard residues stand in square brackets, D forms with d. Residues, ends and D or L forms follow the SMILES beside them. ξ: configuration not given here. *: point of attachment. d(aThr) = C[C@@H](O)[C@@H](N)C(=O)O; ξThr(3R) = C[C@@H](O)C(N)C(=O)O; X3 = CC[C@@H](C)CCCCC(=O)*; dDab = NCC[C@@H](N)C(=O)O

Legend:
[1] = qHTS assay to test for compound auto fluorescence at 535 nm (green) in HEK293 cells (AID 720680)
[2] = qHTS assay to test for compound auto fluorescence at 460 nm (blue) in HEK293 cell free culture (AID 720681)
In short: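 Compounds were added to cell-free DMEM with 10% FBS and fluorescence read directly. The blue channel used 405 nm excitation and 460 nm emission, with triamterene as the reference fluorophore.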

[3] = qHTS assay to test for compound auto fluorescence at 535 nm (green) in HEK293 cell free culture (AID 720682)
In short: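 Read-out: 485/535 nm fluorescence intensity, calibrated against fluorescein. Medium only (DMEM + 10% FBS, no cells); test compound or DMSO vehicle added by pintool before plate reading.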

[4] = qHTS assay to test for compound auto fluorescence at 590 nm (red) in HEK293 cell free culture (AID 720683)
In short: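 Cell-free wells of DMEM with 10% FBS received compound, and intrinsic fluorescence was read at excitation/emission 540/590 nm. Values expressed as equivalence to Rose Bengal sodium.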

[5] = qHTS assay to test for compound auto fluorescence at 590 nm (red) in HepG2 cell free culture (AID 720684)
In short: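 Compound was pinned into wells holding MEM with 10% FBS and no cells, and red fluorescence was read at Ex/Em 540/590 nm. Signal is expressed as auto fluorescence equivalency relative to Rose Bengal sodium.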

[6] = qHTS assay to test for compound auto fluorescence at 460 nm (blue) in HepG2 cell free culture (AID 720685)
In short: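 Compound (23 nL) or DMSO pinned into cell-free MEM with 10% FBS; blue fluorescence read at 405/460 nm excitation/emission, expressed as auto-fluorescence equivalency to triamterene.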

[7] = qHTS assay to test for compound auto fluorescence at 535 nm (green) in HepG2 cell free culture (AID 720686)
[8] = qHTS assay to test for compound auto fluorescence at 460 nm (blue) in HepG2 cells (AID 720687)
In short: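 HepG2 cells in MEM with 10% FBS, attached overnight at 37 C, were exposed to compound or DMSO for 1 hr at 37 C, 5% CO2. Blue fluorescence was read at 405/460 nm, with triamterene as reference fluorophore.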

[9] = target: Glucocorticoid receptor (Homo sapiens) (UniProt P04150); experiment: qHTS assay to identify small molecule agonists of the glucocorticoid receptor (GR) signaling pathway (AID 720691; active = well fitted activation curve with a large enough effect in the signal ratio in the repeat runs, not every such curve was filed as active; the % refers to the signal ratio); conditions: GR-bla HeLa, beta-lactamase reporter ratio, 18 h; activation: at 62.4 µM (top of the series)
In short: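 Beta-lactamase reporter activity, read as fluorescence intensity, was measured in GR-bla HeLa cells exposed to compounds for 18 h at 37 C and then loaded with LiveBLAzer B/G FRET substrate for 2 h at room temperature.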

[10] = target: Glucocorticoid receptor (Homo sapiens) (UniProt P04150); experiment: qHTS assay to identify small molecule antagonists of the glucocorticoid receptor (GR) signaling pathway (AID 720692; active = well fitted inhibition curve with a large enough effect in the signal ratio in the repeat runs, not every such curve was filed as active; the % refers to the signal ratio)
In short: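 Fluorescence from cleaved LiveBLAzer B/G FRET substrate reports GRE-driven beta-lactamase in HeLa cells; compounds are tested against 5 nM dexamethasone (final) over 18 h at 37 C, substrate incubation 2 h at room temperature.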

Measured: Potency

Sequence of Glucocorticoid receptor (Homo sapiens) (P04150 whole entry, looked up): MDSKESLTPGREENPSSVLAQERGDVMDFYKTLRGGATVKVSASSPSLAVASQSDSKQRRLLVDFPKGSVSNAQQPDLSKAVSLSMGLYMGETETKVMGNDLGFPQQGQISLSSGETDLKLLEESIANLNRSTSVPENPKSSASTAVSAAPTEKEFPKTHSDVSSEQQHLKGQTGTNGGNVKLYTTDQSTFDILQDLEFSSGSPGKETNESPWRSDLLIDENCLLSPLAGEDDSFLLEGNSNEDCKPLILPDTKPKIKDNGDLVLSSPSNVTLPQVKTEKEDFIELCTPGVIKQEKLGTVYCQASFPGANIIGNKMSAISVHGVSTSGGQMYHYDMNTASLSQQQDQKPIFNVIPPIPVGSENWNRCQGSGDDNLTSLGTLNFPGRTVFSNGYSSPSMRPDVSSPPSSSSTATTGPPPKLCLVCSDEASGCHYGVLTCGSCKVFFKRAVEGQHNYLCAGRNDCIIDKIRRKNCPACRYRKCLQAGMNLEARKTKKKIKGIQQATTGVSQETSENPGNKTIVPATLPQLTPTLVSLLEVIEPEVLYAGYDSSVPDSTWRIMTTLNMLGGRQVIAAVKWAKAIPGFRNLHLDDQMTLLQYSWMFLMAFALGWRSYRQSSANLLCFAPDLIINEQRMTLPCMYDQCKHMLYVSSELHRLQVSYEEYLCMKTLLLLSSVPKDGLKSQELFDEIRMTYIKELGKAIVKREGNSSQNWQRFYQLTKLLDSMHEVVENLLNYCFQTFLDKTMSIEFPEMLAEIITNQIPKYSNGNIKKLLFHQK

CC(C)=CCC/C(C)=C/C=C/C(C)=C/C=C/C(C)=C/C=C/C=C(C)/C=C/C=C(C)/C=C/C=C(\C)CCC=C(C)C
inactive: [1] | [2] | [3] | [4] | [5] | [6] | [7] | [8] | [9] | [10]

CC(=O)O[C@H]1C(=O)[C@@]2(C)[C@H]([C@H](OC(=O)c3ccccc3)[C@]3(O)C[C@H](OC(=O)[C@H](O)[C@@H](NC(=O)c4ccccc4)c4ccccc4)C(C)=C1C3(C)C)[C@]1(OC(C)=O)CO[C@@H]1C[C@@H]2O
inactive: [1] | [2] | [3] | [4] | [5] | [6] | [7] | [8] | [9] | [10]

Cn1c(=O)c2c(ncn2CCOC(=O)C(C)(C)Oc2ccc(Cl)cc2)n(C)c1=O
inactive: [1] | [2] | [3] | [4] | [5] | [6] | [7] | [8] | [9] | [10]

O=C1NCCN1c1ncc([N+](=O)[O-])s1
inactive: [1] | [2] | [3] | [4] | [5] | [6] | [7] | [8] | [9] | [10]

O=C1NC(=O)[C@H]2[C@@H]1[C@@H]1C=C[C@H]2C1
inactive: [1] | [2] | [3] | [4] | [5] | [6] | [7] | [8] | [9] | [10]

COC(=O)CCC(=O)CN
inactive: [1] | [2] | [3] | [4] | [5] | [6] | [7] | [8] | [9] | [10]

CCC(=O)O[C@@H]1CC(=O)O[C@H](C)C/C=C/C=C/[C@H](O)[C@H](C)C[C@H](CC=O)[C@H](O[C@@H]2O[C@H](C)[C@@H](O[C@H]3C[C@@](C)(O)[C@@H](OC(=O)CC)[C@H](C)O3)[C@H](N(C)C)[C@H]2O)[C@H]1OC
inactive: [1] | [2] | [3] | [4] | [5] | [6] | [7] | [8] | [9] | [10]

O=[N+]([O-])O[C@@H]1CO[C@H]2[C@@H]1OC[C@@H]2O
inactive: [1] | [2] | [3] | [4] | [5] | [6] | [7] | [8] | [9] | [10]

c1ccc2c(c1)Sc1ccccc1N2CCN1CCCC1
inactive: [1] | [2] | [3] | [4] | [5] | [6] | [7] | [8] | [9]

NC(=O)Oc1ccc(Cc2ccccc2)cc1
inactive: [1] | [2] | [3] | [4] | [5] | [6] | [7] | [8] | [9] | [10]

FC(F)(F)C(F)(F)C(F)(F)C(F)(F)C(F)(F)C(F)(F)F
inactive: [1] | [2] | [3] | [4] | [5] | [6] | [7] | [8] | [9] | [10]

NCc1ccccc1CC(=O)N[C@@H]1C(=O)N2C(C(=O)O)=C(CSc3nnnn3CC(=O)O)CS[C@H]12
inactive: [1] | [2] | [3] | [4] | [5] | [6] | [7] | [8] | [9]

O=C(O)c1cccc(/C=C2/C[C@@H]3[C@@H](/C=C/[C@@H](O)C4CCCCC4)[C@H](O)C[C@@H]3O2)c1
inactive: [1] | [2] | [3] | [4] | [5] | [6] | [7] | [8] | [9] | [10]

c1ccc2c(CCC3CCNCC3)c[nH]c2c1
inactive: [1] | [2] | [3] | [4] | [5] | [6] | [7] | [8] | [9] | [10]

CC(=O)c1ccc2c(c1)N(CCCN1CCN(CCO)CC1)c1ccccc1S2
inactive: [1] | [2] | [3] | [4] | [5] | [6] | [7] | [8] | [9] | [10]

CC(C)(C)NC[C@H](O)COc1ccccc1C1CCCC1
inactive: [1] | [2] | [3] | [4] | [5] | [6] | [7] | [8] | [9] | [10]

NCCCC[C@H](NC(=O)[C@@H]1CCCN1C(=O)[C@@H]1CSSC[C@H](N)C(=O)N[C@@H](Cc2ccccc2)C(=O)N[C@@H](Cc2ccccc2)C(=O)N[C@@H](CCC(N)=O)C(=O)N[C@@H](CC(N)=O)C(=O)N1)C(=O)NCC(N)=O
inactive: [1] | [2] | [3] | [4] | [5] | [6] | [7] | [8] | [9] | [10]

CCOC(=O)[C@H](CS)NCCN[C@@H](CS)C(=O)OCC
inactive: [1] | [2] | [3] | [4] | [5] | [6] | [7] | [8] | [9] | [10]

CC[C@@H](C)CCCCC(=O)N[C@H](CCN)C(=O)N[C@@H](C(=O)N[C@H](CCN)C(=O)N[C@@H]1CCNC(=O)C([C@@H](C)O)NC(=O)[C@@H](CCN)NC(=O)[C@@H](CCN)NC(=O)[C@@H](CC(C)C)NC(=O)[C@@H](Cc2ccccc2)NC(=O)[C@@H](CCN)NC1=O)[C@@H](C)O (stereo partly drawn) (X3-[dDab][d(aThr)][dDab][dDab][dDab][dF][dL][dDab][dDab][ξThr(3R)]; lactam 4-C)
inactive: [1] | [2] | [3] | [4] | [5] | [6] | [7] | [8] | [9] | [10]

CO/N=C(\C(=O)N[C@@H]1C(=O)N2C(C(=O)O)=C(CSc3nnnn3C)CS[C@H]12)c1csc(N)n1
inactive: [1] | [2] | [3] | [4] | [5] | [6] | [7] | [8] | [9] | [10]
